WRN helicase inh – inhibitors of human WRN helicase. Q14191. WRN helicase unwinding, fluorescent forked duplex, kinetic. Potency, µM (series often up to 114 µM), for inactives: at the top dose activity change, negative = inhibition, most hits filed as inhibitors. hit rate 0.46% among 360,000. AID 651768; further: on the % scale 0 is the no-effect control and ±100 the full control effect; nearly all actives have a fitted effect of over 55% in size
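Screening of the MLSMR collection measured strand separation of a quenched forked DNA duplex (100 nM) by 20 nM WRN with 2 mM ATP, all final. Compounds were preincubated with enzyme 15 min at room temperature.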
FEN1 inhibitor – human FEN1 inhibition; P39748; Recombinant FEN1 flap cleavage, fluorescence, 15 min; Potency, µM (top dose mostly 114 µM), for inactives: top-dose activity change, negative = inhibition, most hits filed as inhibitors; hit rate 0.35% among 390,000; AID 588795; further: on the % scale 0 is the no-effect control and ±100 the full control effect; nearly all actives have a fitted effect of over 65% in size
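With each library titrated from low to high concentration, compounds met 10 nM FEN1 for 15 min at room temperature before 50 nM substrate was added; readings at 0 and 15 min fed four-parameter Hill curve fits.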
POLI inh – blocks human DNA polymerase iota activity | AID 588590 | Potency, µM (titrated, usually from 115 µM), for the others: at the top dose activity, negative = inhibition, actives largely listed as inhibitors | Pol iota fluorescent replication assay, 10 min | Q9UNA4 | hit rate 1% among 390,000
Target sequence (Q9UNA4 whole entry, looked up): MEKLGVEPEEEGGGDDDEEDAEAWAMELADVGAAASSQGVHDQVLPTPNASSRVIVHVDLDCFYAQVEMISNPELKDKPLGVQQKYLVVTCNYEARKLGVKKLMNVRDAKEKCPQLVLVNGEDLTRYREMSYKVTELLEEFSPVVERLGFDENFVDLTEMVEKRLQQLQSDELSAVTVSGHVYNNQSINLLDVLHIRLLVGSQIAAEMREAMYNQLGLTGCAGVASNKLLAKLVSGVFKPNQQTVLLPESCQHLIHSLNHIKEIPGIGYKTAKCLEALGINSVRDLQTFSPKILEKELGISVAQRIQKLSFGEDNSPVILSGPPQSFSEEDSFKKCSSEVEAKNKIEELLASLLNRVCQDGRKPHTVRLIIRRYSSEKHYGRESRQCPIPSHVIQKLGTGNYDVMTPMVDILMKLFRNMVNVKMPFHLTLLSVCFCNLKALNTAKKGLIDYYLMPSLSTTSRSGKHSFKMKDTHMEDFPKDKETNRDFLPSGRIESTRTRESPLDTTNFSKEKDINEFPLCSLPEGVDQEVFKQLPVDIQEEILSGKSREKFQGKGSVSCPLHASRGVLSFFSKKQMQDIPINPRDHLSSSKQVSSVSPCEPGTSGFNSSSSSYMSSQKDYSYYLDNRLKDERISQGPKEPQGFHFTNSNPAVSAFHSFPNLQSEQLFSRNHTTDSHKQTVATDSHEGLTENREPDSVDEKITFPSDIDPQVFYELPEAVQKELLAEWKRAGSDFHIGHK
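Fluorescent replication assay read twice, at 0 min and 10 min after adding 50 nM (final) substrate. Enzyme (10 nM) and compounds were first incubated 15 min at room temperature; enzyme-free buffer wells were negative controls.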
POLH inh – inhibitors of human DNA polymerase eta; Q9Y253; recombinant Pol eta, fluorescent DNA replication assay; Potency, µM (titrated, usually from 114 µM), without a hit: at the highest dose activity change, negative = inhibition, most hits filed as inhibitors; hit rate 1.2% among 390,000; AID 588591; further: on the % scale 0 is the no-effect control and ±100 the full control effect
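Pol eta (10 nM) was preincubated with compounds for 15 min at room temperature, after which fluorescent replication substrate (50 nM final) was added to start the reaction. Fluorescence was read kinetically at 0 and 10 min.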
Pol kappa inh – blocks human DNA polymerase kappa activity | hit rate 0.53% among 400,000 | Potency, µM (top dose mostly 107 µM), for inactives: at the highest dose activity, negative = inhibition, most hits filed as inhibitors | purified Pol kappa, fluorescent DNA synthesis assay, 10 min; further: on the % scale 0 is the no-effect control and ±100 the full control effect
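10 nM Pol kappa was preincubated with compounds for 15 min at room temperature. Reaction started with 50 nM (final) substrate. Fluorescence read kinetically at 0 and 10 min.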
Pol beta inh – DNA polymerase beta (human) inhibition; hit rate 1.3% among 340,000; Potency, µM (top dose mostly 114 µM), without a hit: top-dose activity change, negative = inhibition, most hits filed as inhibitors; P06746; Pol beta primer extension/strand displacement, fluorescence kinetic; further: on the % scale 0 is the no-effect control and ±100 the full control effect
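Pol beta (10 nM) was preincubated with compound for 15 min at room temperature. The reaction was then started with 50 nM substrate and read immediately and after a further 10 min at room temperature.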
* marks the source's active call; other numbers are inactive results; ? = inconclusive; / = no result shown; ! = not confirmed by another sample; [ ] = dose if it differs, or a comment. In the library only some 2.4% were active in any assay of this set; here they are far more common. The call rests on the fitted dose curve; in most records, active means well fitted curve in the direction sought with a large enough effect; inconclusive means small, poorly fitted or top-dose-only effect, or another doubt; inactive means no such curve, though single readings can be large; an effect the other way counts as inactive or inconclusive. Potency means the concentration at half of the fitted maximal effect.

SMILES | WRN helicase inh | FEN1 inhibitor | POLI inh | POLH inh | Pol kappa inh | Pol beta inh
CCn1c(=O)oc2cc(NC(=O)CCl)ccc21 | 0% | -1% | 94% | -16% | -8% | 17%
Cc1c(O)c(O)cc2c1CC=C1[C@]3(C)CC[C@]4(C)CC[C@@](C)(C(=O)O)CC4[C@]3(C)CC[C@]12C (stereo not given in full) | / | / | / | / | -6%[60.1 µM] | /
Cc1cc(C=C2C(=O)NC(=S)NC2=O)c(C)n1-c1ccc2c(c1)OCO2 | ? | -20% | 20µM* | 20µM* | 79µM* | 89µM*
Cc1[nH]n(-c2ccccc2)c(=O)c1C(c1ccc([N+](=O)[O-])cc1)c1c(C)[nH]n(-c2ccccc2)c1=O | -16%[11.6 µM] | 0% | 0.71µM* | -6% | -3% | 7%
CC[C@@H]1CN2CCc3cc(OC)c(OC)cc3[C@H]2C[C@@H]1C[C@@H]1NCCc2cc(O)c(OC)cc21 | / | / | / | / | -11%[12 µM] | /
CCN(CC)CCCCN1c2ccccc2Oc2ccc(Cl)cc21 | / | / | / | / | 10%[60.1 µM] | /
CN1CCN(c2ncc3ncc(=O)n(C)c3n2)CC1 | / | / | / | / | -3%[60.1 µM] | /
O=C1NC(=O)N(CC2CCCO2)C(=O)/C1=C/c1cccs1 (stereo not given) | -15% | ? | ? | ? | ? | ?
O=c1c2ccccc2nc(/C=C/c2ccccc2)n1-c1ccc(O)cc1 | -11% | -3% | 50% | -11% | -5% | 12%
CCN1C[C@@]2(COC)CC[C@H](O)[C@@]34[C@@H]2C[C@@H]([C@@H]13)[C@]1(O)C[C@@H](OC)C2C[C@H]4[C@H]1[C@H]2OC(C)=O | / | / | / | / | -4%[12 µM] | /
O=C1NC(=S)SC1=Cc1ccc(N(CCCl)CCCl)cc1 | -17% | ? | 16µM* | 79µM* | ? | /
CN(C)[C@@H]1C(=O)C(C(N)=O)=C(O)[C@]2(O)C(=O)C3=C(O)c4c(O)cccc4[C@@](C)(O)[C@H]3[C@H](O)[C@@H]12 | / | / | / | / | 4.7µM* | /
CCOc1ccc(N2C(=O)/C(=C/c3ccco3)C(=O)NC2=S)cc1 | 11µM* | ? | -96% | -101% | 1.6µM* | 13µM*
Cc1cccc(NC(=O)c2cc3c(=O)n4ccccc4nc3n2C)c1C | / | 1% | -11% | -14% | -12% | ?
COc1cc2c(cc1O)C[C@H]1c3c(cc(O)c(OC)c3-2)CCN1C | -8% | -25% | 9% | -6% | -7% | /
CCCc1cc(=O)oc2cc(OCc3ccc(C(=O)O)o3)ccc12 | -3%[11.6 µM] | -1% | 113% | ? | -16% | 71µM*
COc1ccc(-n2c(O)c(/C=C3\C=Nc4ccc(Br)cc43)c(=O)[nH]c2=O)c(OC)c1 | -13%[11.6 µM] | ? | ? | 79µM* | -15% | 20%
CC/C(=C\C=C\[C@@H]1C=C[C@@H]2CCC[C@H]2[C@@H]1C(=O)c1ccc[nH]1)[C@@H]1O[C@@H]([C@@H](C)C(=O)O)CC[C@@H]1C | -35% | -18% | ? | 89µM* | ? | ?
CC(=O)OC1C(=O)[C@]2(C)C(O)CC3OC[C@]3(OC(C)=O)C2[C@@H](OC(=O)c2ccccc2)[C@]2(O)CC(O)C(C)=C1C2(C)C (stereo not given in full) | / | / | / | / | -9%[60.1 µM] | /
O=C(O)CCn1cc(C=C2C(=O)NC(=S)NC2=O)c(-c2cccc(Cl)c2)n1 | 45µM* | -5% | 64% | ? | -35% | -17%
COc1ccc(N2C(=O)/C(=C/c3ccc(OC)c(OC)c3)C(=O)NC2=S)cc1 | -27% | 1% | ? | 3% | -2% | 11%
NC(=NCCc1ccc(I)cc1)SCCCc1cnc[nH]1 | / | / | / | / | 0%[19.4 µM] | /
COc1ccc(C[C@@H]2c3cc(O)c(OC)cc3CCN2C)cc1O | 0% | 9% | 64% | -14% | -17% | 5%
COCCCn1c(N)c(C(=O)Nc2ccccc2)c2nc3ccccc3nc21 | -19% | -16% | 14µM* | -18% | -5% | 4%
COc1cc(N2CCOCC2)ccc1/C=C1\C(=O)NC(=O)N(C2CCCCC2)C1=O | 79µM* | -2% | -4% | -18% | -1% | 21%
SMILES | WRN helicase inh | FEN1 inhibitor | POLI inh | POLH inh | Pol kappa inh | Pol beta inh
O=c1c2ccccc2nc(CSc2ncnc3nc[nH]c23)n1-c1ccccc1Cl | -8% | 3% | -16% | -2% | -12% | 40µM*
Cc1cccn2c(=O)c(/C=C(\C#N)c3nc4ccccc4s3)c(Oc3ccc(F)cc3)nc12 | / | ? | ? | 79µM* | -4% | ?
O=[N+]([O-])c1cc(-c2ccc([As](=O)(O)O)cc2)ccc1[As](=O)(O)O | / | / | / | / | / | 20µM*
O=C1NC(=O)N(Cc2ccccc2Cl)C(=O)/C1=C/N1CCOCC1 | -8% | -19% | 10% | -6% | 0% | -19%
COc1ccc(CN2C(=O)NC(=O)/C(=C/c3cc(OC)c(OC)c(OC)c3)C2=O)cc1 | 45µM* | -16% | 21% | 1% | -7% | -2%
Cc1noc(C)c1C(=O)N1CCC2(CCCN(CC(C)C)C2)CC1 | / | / | / | / | 0%[60.1 µM] | /
CCc1nnc(NC(=O)CSc2ccc(-c3ccco3)nn2)s1 | -1% | 2% | 14% | -20% | 1% | 14µM*
OC[C@@H]1O[C@H](OC2[C@@H](O)[C@@H](O)[C@@H](O)O[C@@H]2CO)[C@H](O)[C@@H](O)[C@@H]1OC1O[C@H](CO)[C@@H](O)[C@H](O)[C@@H]1O (stereo not given in full) | / | / | / | / | 16%[60.1 µM] | /
[O]=[Sb]([OH])([OH])[c]1ccccc1 | / | 50µM* | 20µM* | / | 25µM* | /
C=CCN1CC[C@@]23c4c5ccc(O)c4O[C@H]2/C(=N\N=C2/CC[C@@]4(O)[C@H]6Cc7ccc(O)c8c7[C@@]4(CCN6CC=C)[C@@H]2O8)CC[C@]3(O)[C@@H]1C5 | / | / | / | / | -11%[19.4 µM] | /
CC1(C)C(=O)[C@@H]2OC2[C@@]2(C)C1CC(O)[C@]1(C)C2CC[C@@]2(C)C(c3ccoc3)OC(=O)C3OC312 (stereo not given in full) | / | / | / | / | -11%[60.1 µM] | /
O=C(O)c1ccc2c(c1)C1C(Cl)C(Sc3ccccc3[N+](=O)[O-])CC1C(c1cccc([N+](=O)[O-])c1)N2 (stereo not given) | ? | ? | ? | 22µM* | 50µM* | ?
O=C(Nc1cc[c]([Sb](=[O])([OH])[OH])cc1)c1ccccc1 | / | 40µM* | ? | / | 6.3µM* | /
O=C(O)c1c(C(=O)O)c(-c2ccc(Br)cc2)n2c1CSC2 | -5% | -16% | ? | 4% | 0% | 4%
COc1ccc(/C=C2/C(=O)NC(=O)N(c3ccc(C)c(C)c3)C2=O)cc1CN1C(=O)c2ccccc2C1=O | 40µM* | -11% | 142% | -8% | -12% | -14%
[S]=[Sb][S][Sb]=[S] | / | / | / | / | -2%[19.4 µM] | /
